Source: PubChem BioAssay AID504942 (Broad Institute, 2011)
Entries with a potency or affinity are not part of this list. Active and inactive are the calls of the source. How the calls were made is not given here.

Assay: toxicity to human HeLa cells – cell-based, 48 h, plate reader, cherry-picks, cytotoxicity control, dose response (AID 504942)
Settings: series mostly up to 38 µM

N#CC1C(C#N)C2CCC1C1C2N1c1ccccc1 (stereo unspecified)
outcome: inactive
